These results are taken from PubChem BioAssay AID504847 (National Center for Advancing Translational Sciences (NCATS), 2011).

Hit rate of the full screen: of about 400,000 compounds, about 3,700 (0.93%) were called active. About 3% were inconclusive and are not listed. The sample holds actives, similar compounds and a random draw of the others, so the mix is not that of the screen. Calls follow the shape of the dose curve; as a rule, active = well fitted inhibition curve with a large enough effect; inconclusive = small, poorly fitted or top-dose-only effect, or another doubt; inactive = no such curve, though single readings can be large or run the other way.
% is scaled to controls: 0 for no effect and ±100 for the full control effect; potency is read from the fitted curve at half-maximal effect.

Vitamin D3 receptor (Homo sapiens), sequence (P11473 whole entry, looked up): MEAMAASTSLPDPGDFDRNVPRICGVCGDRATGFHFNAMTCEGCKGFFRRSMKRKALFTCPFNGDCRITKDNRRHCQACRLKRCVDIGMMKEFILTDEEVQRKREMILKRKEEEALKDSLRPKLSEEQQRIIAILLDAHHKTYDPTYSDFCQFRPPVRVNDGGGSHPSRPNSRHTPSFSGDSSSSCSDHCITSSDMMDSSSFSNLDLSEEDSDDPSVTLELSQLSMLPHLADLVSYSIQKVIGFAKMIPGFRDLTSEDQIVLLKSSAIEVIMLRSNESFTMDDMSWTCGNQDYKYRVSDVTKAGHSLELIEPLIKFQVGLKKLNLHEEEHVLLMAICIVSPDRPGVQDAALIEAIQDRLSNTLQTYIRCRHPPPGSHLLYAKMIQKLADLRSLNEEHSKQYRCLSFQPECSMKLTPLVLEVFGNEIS

The assay concerns the target Vitamin D3 receptor (Homo sapiens) (UniProt P11473). Briefly: Inhibitors of the vitamin D receptor (VDR): qHTS. The following applies: VDR-SRC2-3 peptide fluorescence polarization, 2 h; max response, negative = inhibition: stronger effect = lower value. The essentials: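 Signal is fluorescence polarization, reporting how far test compounds block the interaction of VDR with the SRC2-3 coregulator peptide after a 2 h room-temperature incubation.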
(In general: Quantitative high-throughput screening tests each substance at several concentrations.)
As to `CCOC(=O)c1cnc2c(C)cc(Cl)cc2c1NCCc1ccc(OC)c(OC)c1`, the max response, negative = inhibition was 2.98% (inactive). On the same count and under the same terms, as for `Cc1ccc(S(=O)(=O)c2nc(-c3cccs3)oc2NCc2cccnc2)cc1`, the figure is -8.24% (inactive); as for `N#CC1=C(N)Oc2n[nH]c(CSc3ccccc3)c2C12C(=O)Nc1ccccc12` (stereo not drawn), 12% (inactive).

For `O=C(c1cnn(-c2ccc(F)cc2)c1-n1cccc1)N1CCN(c2ccc(F)cc2)CC1`, the max response, negative = inhibition is -3.32% (inactive). With `O=C(O)CCn1cc(/C=C/C(=O)c2ccc(Cl)cc2)c(-c2cccc(Br)c2)n1`, the Potency was 15.8 µM (active). Turning to `CCN(CCCNC(=O)Cn1ncc2c([nH]c3ccccc32)c1=O)c1cccc(C)c1`, the max response, negative = inhibition was 2.86% (inactive). Turning to `COc1cc(C2CC(=O)N3CN(Cc4ccccc4)CSC3=C2C#N)ccc1OCc1ccccc1` (stereo not drawn), the Potency is 22.4 µM (active). `c1ccc2c(C[n+]3csc4ccccc43)cccc2c1`: the Potency is 44.7 µM (active). Turning to `O=C(NCc1ccccc1)c1cccc(NC(=O)N2CCSc3ncccc32)c1`, the max response, negative = inhibition is 4.27% (inactive). For `Cc1ccc(C2=C/C(=C\c3cccnc3)C(=O)O2)cc1`, the max response, negative = inhibition was -0.781% (inactive). Turning to `COc1cccc(-c2cc(C(=O)Nc3ccc(C)cc3)[nH]n2)c1`, the max response, negative = inhibition was -3.16% (inactive). With `CCOc1cccc(C(=O)Nc2nnc(S(=O)(=O)N(C)c3ccc(C)cc3)s2)c1`, the max response, negative = inhibition is -4.91% (inactive). `CCOc1ccc(-n2c(N)c(C(=O)NCC3CCCO3)sc2=S)cc1` (stereo not drawn): the Potency is 79.4 µM (active). `COC(=O)c1ccc(NC(=O)CSc2n[nH]c(-c3ccccc3)n2)cc1`: the max response, negative = inhibition was 9.27% (inactive). On to `Cc1ccc2nc(CNC(=O)c3ccccc3)[nH]c2c1`, for which the max response, negative = inhibition is 11.1% (inactive).

On to `O=C(c1ccc2c(c1)C(=O)N(c1ccc(Cl)cc1)C2=O)N1CCN(c2ccccn2)CC1`, for which the max response, negative = inhibition is -2.28% (inactive). On to `CC/C(O)=N\S(=O)(=O)c1ccc(N=NN(C)C)cc1`, for which the max response, negative = inhibition is 15.8% (inactive). Consider `O=C(Nc1ccc(Oc2ccccc2)cc1)C1CCN(S(=O)(=O)c2ccc(Cl)cc2)CC1`, for which the max response, negative = inhibition is -4.34% (inactive). For `COc1ccc(Nc2nc(-c3cccnc3)nc3ccccc23)cn1`, the Potency was 70.8 µM (active).

`O=C(Nc1cccc(Cl)c1)c1csnn1`: the max response, negative = inhibition is -5.14% (inactive). On to `COc1ccc(C2CC(=O)Nc3c2c(=O)nc2c(C)cccn32)cc1OC` (stereo not drawn), for which the max response, negative = inhibition was 12.4% (inactive). Same read-out and setting: as for `CN(C(=O)CSc1nc2ccc(NC(=O)COc3ccccc3)cc2s1)c1ccccc1`, the figure is 3.21% (inactive); as for `COc1ccc(CC(=O)NCCc2sc3nc(-c4ccc(OC)cc4)nn3c2C)cc1`, 5.32% (inactive). As for `Cc1ccc(C)c(NC(=S)NNC(=S)Nc2ccc(C(C)C)cc2)c1`, the Potency is 35.5 µM (active).

With `CC(C)(C)C(=O)CSc1nc2ccccc2o1`, the max response, negative = inhibition is -1.66% (inactive). Still for that read-out and setting: as for `Cc1ccc(-c2nc3ccccn3c2Nc2ccc(F)cc2)o1`, the figure is -13.1% (inactive). For the compound `COc1ccc(NC(=O)Cn2c(=O)n(CCC(C)C)c(=O)c3cccnc32)cc1Cl`, the max response, negative = inhibition is 11.2% (inactive). On to `CCC(=O)Nc1cccc(C(=O)OCc2cc(=O)n3nc(CC)sc3n2)c1`, for which the max response, negative = inhibition is 7.59% (inactive). For the compound `COc1ccc(-c2nc3sc(CCNS(=O)(=O)c4ccc(F)c(C)c4)c(C)n3n2)cc1`, the max response, negative = inhibition was 16% (inactive). The same measure, in the same setting: as for `Cc1ccc(C(=O)Nc2ccc(OCc3cc(=O)n4c(C)csc4n3)cc2)cc1`, the figure is -1.83% (inactive). On to `CCn1cc(CCC(=O)NCc2ccc(F)cc2)c2ccccc21`, for which the max response, negative = inhibition is -3.64% (inactive).

Regarding `COc1ccc(NC(=O)c2ccco2)cc1NC(=O)COc1ccc(C)c(C)c1`, the max response, negative = inhibition is 5.81% (inactive). Take `Cc1c(C(=O)Nc2cccc(Cl)c2)oc2ccc(S(=O)(=O)N3CCOCC3)cc12`: the max response, negative = inhibition is -9.71% (inactive). On the same count and under the same terms, then `Cc1cc(C)cc(-n2ccnc2SCC(=O)Nc2nc3ccccc3s2)c1`, with -5.28% (inactive); and `COc1ccc(OC)c([C@H](O)CNC(=O)CN)c1`, with 6.34% (inactive). Turning to `COc1ccc2c(c1)c(N1CCCC1=O)c(C(=O)Nc1ccccc1C(F)(F)F)n2C`, the max response, negative = inhibition was 13.2% (inactive). In the case of `Cc1nc([N+](=O)[O-])nn1C12CC3CC(CC(Br)(C3)C1)C2`, the Potency was 20 µM (active). On to `Cc1ccc(Cn2cc(CCC(=O)NCc3ccc(OC(C)C)cc3)c3ccccc32)cc1`, for which the max response, negative = inhibition was 7.91% (inactive).

With `O=C(Cn1cnc2c(OCc3ccccc3)ncnc21)NCc1nc2ccccc2[nH]1`, the Potency is 79.4 µM (active). As to `CCc1ccccc1NC(=O)CSc1nc(C)c(C(=O)Nc2ccccc2)c(-c2ccc(Cl)cc2)c1C#N`, the max response, negative = inhibition was 5.32% (inactive). For the compound `Cc1ccc(C)c(N2CCN(C(=O)Cn3ncc4c(=O)oc5ccc(C)cc5c43)CC2)c1`, the max response, negative = inhibition is -7.32% (inactive).

As to `COc1cc(Nc2nc(-c3ccc(OC)c(OC)c3)nc3ccccc23)cc(OC)c1`, the max response, negative = inhibition is 19% (inactive). Still for that read-out and setting: then `Cc1ccc(C(=O)NC(=S)NCc2cccnc2)cc1`, with -6.42% (inactive). `Cc1cccc(C=CC(=O)c2ccc(Cl)cc2)c1`: the Potency is 20 µM (active). For `CCCCOc1ccc(Cn2c(=O)oc3ccc(C)cc32)cc1OC`, the max response, negative = inhibition was -6.99% (inactive). On to `Cc1cnc(CNc2nc(-c3cccnc3)nc3ccccc23)cn1`, for which the max response, negative = inhibition is -20.5% (inactive).

In the case of `CCCCc1nn(-c2ccccc2C(F)(F)F)c(=O)n1Cc1ccc(-c2ccccc2S(=O)(=O)NC(=O)c2sccc2C)cc1`, the Potency is 44.7 µM (active).

With `Cc1ccc(Cl)cc1-n1ncc2c(N3CCC(C(N)=O)CC3)ncnc21`, the max response, negative = inhibition is -9.07% (inactive). Regarding `Cn1c(=O)c2c(ncn2CC(=O)Nc2cccc(C(F)(F)F)c2)n(C)c1=O`, the max response, negative = inhibition was 2.35% (inactive). For the compound `C[C@@H]1C[C@H]2[C@@H]3C[C@H](F)C4=CC(=O)C=C[C@@]4(C)[C@]3(F)[C@H](O)C[C@]2(C)[C@@]1(O)C(=O)CO`, the max response, negative = inhibition is -2.08% (inactive). In the case of `CCc1nnc(NC(=O)C2CC(=O)N(c3ccc4c(c3)OCCO4)C2)s1` (stereo not drawn), the Potency was 56.2 µM (active).

Take `O=c1[nH]c2ccccc2s1`: the max response, negative = inhibition was 1.06% (inactive). Turning to `Cc1cn([C@H]2CC(F)[C@@H](CO)O2)c(=O)[nH]c1=O` (stereo partly drawn), the max response, negative = inhibition was -2.1% (inactive). Take `CCOc1ccccc1NC(=O)C1=C(C)Nc2ncnn2C1c1ccc(NC(C)=O)cc1` (stereo not drawn): the max response, negative = inhibition is 6.42% (inactive). With `COc1cc(C(=S)N2CCOCC2)cc(OC)c1OC(=O)c1cc([N+](=O)[O-])cc([N+](=O)[O-])c1`, the max response, negative = inhibition is -18.9% (inactive). Regarding `O=c1cnc2cnc(Nc3ccccc3)nc2n1Cc1ccc(F)cc1`, the max response, negative = inhibition was -4.57% (inactive).

In the case of `COC(=O)c1sc(N2CCN(Cc3ccccc3)CC2)nc1N`, the max response, negative = inhibition was 1.38% (inactive). Consider `COc1ccc(OC)c(-c2noc(N3CCN(c4cc(Cl)ccc4C)CC3)n2)c1`, for which the max response, negative = inhibition was 13.2% (inactive). Consider `O=C(Nc1cccc2cccnc12)C(F)(F)F`, for which the max response, negative = inhibition was 3.86% (inactive).

With `O=C(c1csnn1)N1CCC[C@@]2(CCN(Cc3nccs3)C2)C1`, the max response, negative = inhibition is 1.05% (inactive).

Consider `CC(=O)c1cc(-c2ccccc2)[nH]c1N1CCCC1`, for which the max response, negative = inhibition was 0% (inactive).

For the compound `CC1(C)CCc2cc(S(=O)(=O)N3CCN(c4nc(-c5cccs5)nc5ccccc45)CC3)ccc2O1`, the max response, negative = inhibition is -7.78% (inactive). As to `CC(=O)OC1CCC2(O)CC1(C)CCC1C2CC1(C)C` (stereo not drawn), the max response, negative = inhibition is -16.3% (inactive). For the compound `COc1ccccc1-c1cc(C(F)(F)F)nc(S(=O)(=O)CCCC(=O)Nc2ccc(F)cc2F)n1`, the Potency was 56.2 µM (active). With `Cn1c(N)c(C(=O)COC(=O)/C=C/c2cccc(C(F)(F)F)c2)c(=O)n(C)c1=O`, the max response, negative = inhibition was 8.93% (inactive). `COc1ccc(Cc2nc3ccc(C(=O)NCc4ccc(OC)cc4OC)cc3o2)cc1`: the max response, negative = inhibition was 0.0782% (inactive). For `O=C1NC(c2ccc(-c3ccccc3[N+](=O)[O-])o2)C(C(=O)c2ccc(Cl)cc2)C(O)(C(F)(F)F)N1` (stereo not drawn), the max response, negative = inhibition was -20.1% (inactive).

With `N#Cc1c(C(F)(F)F)cc(-c2ccc(Cl)cc2)nc1SCC(=O)O`, the max response, negative = inhibition was -2.18% (inactive).

`O=C(CSc1nc2ccccc2o1)N/N=C/c1ccccc1C(=O)O`: the max response, negative = inhibition is -26.3% (inactive). Take `COc1ccc(OC)c(NC(=O)C2CCN(S(=O)(=O)c3ccc(C)cc3)CC2)c1`: the max response, negative = inhibition is 29.3% (inactive). For the compound `CCOC(=O)C1(CCOC)CCN(Cc2cc3ccccc3s2)CC1`, the Potency is 44.7 µM (active). For the compound `CSc1nnc(NC(=O)c2nc(S(=O)(=O)Cc3ccc(C)cc3)ncc2Cl)s1`, the Potency is 11.2 µM (active). Consider `CCOC(=O)c1ccc(NC(=O)c2c(NCc3cccs3)sc3c2CCCC3)cc1`, for which the max response, negative = inhibition was -5.89% (inactive). As for `Cc1ccc(-c2nn(CC(C)(C)C)c3ncnc(N)c23)cc1`, the max response, negative = inhibition was -0.691% (inactive). On to `Cc1c(Cl)cccc1NC(=O)c1noc2c1CCCC2`, for which the max response, negative = inhibition was -14.6% (inactive).

With `O=[N+]([O-])c1cccc2ncccc12`, the Potency is 12.6 µM (active). As to `CNC(=O)c1csc(-c2ccccc2)n1`, the max response, negative = inhibition was 4.33% (inactive). Turning to `Cc1c(Cl)cccc1-c1ccc(CNCCCSc2nnnn2C)o1`, the max response, negative = inhibition is 17.5% (inactive). Turning to `CC(=O)N1c2ccc(S(=O)(=O)N3CCCCCC3)cc2CC1C(=O)NCc1ccccc1C` (stereo not drawn), the max response, negative = inhibition is 5.71% (inactive). Take `Cc1ccc(N2CCN(C(=O)c3cccs3)CC2)c(C)c1`: the max response, negative = inhibition was 7.64% (inactive).

`COc1ccccc1N1CCN(/N=C/c2ccc(O)cc2O)CC1`: the max response, negative = inhibition is -16.7% (inactive). As to `Nc1ccc2c(c1)C(=Cc1cccnc1)c1ccccc1-2`, the max response, negative = inhibition was -7.1% (inactive). With `O=C1NN(c2ccccc2)C(=O)/C1=C/c1ccc(-c2cccc(C(=O)O)c2)o1`, the Potency is 89.1 µM (active). `CCOc1cc(C(=S)N2CCOCC2)ccc1O`: the Potency was 79.4 µM (active). Regarding `O=C1C=CC(=O)N1c1ccc(N2CCCCC2)cc1`, the Potency is 17.8 µM (active). On to `O=C(/C=C/NNC(=O)c1cccc(Br)c1)c1ccccc1`, for which the max response, negative = inhibition was 0% (inactive). As for `O=C(Nc1ccccc1-c1ccccc1)c1ccccc1[N+](=O)[O-]`, the max response, negative = inhibition was -7.79% (inactive).

For `CCOC(=O)c1c(C)n(S(=O)(=O)c2ccc(C)cc2C)c2ccc(NS(=O)(=O)c3ccc(C)cc3C)cc12`, the max response, negative = inhibition is -7.13% (inactive).
